How the values were obtained:
Assay in all cases: PBM binding z-score (relative to random genomic background probes); higher = stronger binding; sequences stand for … in GC…GCGATTGACAGCGTAGAATGAAGG
[1] = system: FXR:RXRa (NR concentration 270 nM, RXRa partner concentration 90 nM)
Summary of the method: (§1)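 Scanned fluorescence from custom Agilent 4×180K protein-binding microarrays was regression-normalized. Binding z-scores use random background probes as reference. Ligand-free nuclear receptor dimers were incubated on the arrays for 1 h and detected with antibodies against each partner (one per run).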

[2] = system: LXRa:RXRa (NR concentration 270 nM, RXRa partner concentration 90 nM)
Summary of the method: as §1

[3] = system: LXRa homodimer (NR concentration 270 nM)
Summary of the method: as §1

[4] = system: LXRb:RXRa (NR concentration 270 nM, RXRa partner concentration 90 nM)
Summary of the method: as §1

[5] = system: LXRb homodimer (NR concentration 270 nM)
Summary of the method: as §1

[6] = system: PPARa:RXRa (NR concentration 270 nM, RXRa partner concentration 90 nM)
Summary of the method: as §1

[7] = system: PPARg:RXRa (NR concentration 180 nM, RXRa partner concentration 90 nM)
Summary of the method: as §1

[8] = system: PPARg:RXRa 270nM:90nM, anti-RXR (NR concentration 270 nM, RXRa partner concentration 90 nM)
Summary of the method: as §1

[9] = system: PPARg:RXRa 30nM:10nM, anti-RXR (NR concentration 30 nM, RXRa partner concentration 10 nM)
Summary of the method: as §1

[10] = system: PPARg:RXRa 90nM:30nM, anti-RXR (NR concentration 90 nM, RXRa partner concentration 30 nM)
Summary of the method: as §1

[11] = system: PPARg:RXRa DBDmut IVT, anti-RXR (DBD mutation: RXRa K156A/R161A, NR concentration 270 nM, RXRa partner concentration 90 nM)
Summary of the method: as §1

[12] = system: PPARg:RXRa IVT, anti-PPARg (NR concentration 270 nM, RXRa partner concentration 90 nM)
Summary of the method: as §1

[13] = system: PPARg DBDmut:RXRa IVT, anti-PPARg (DBD mutation: PPARg1 K132A/R137A, NR concentration 270 nM, RXRa partner concentration 90 nM)
Summary of the method: as §1

[14] = system: PPARg DBDmut IVT, anti-PPARg (DBD mutation: PPARg1 K132A/R137A, NR concentration 270 nM)
Summary of the method: as §1

[15] = system: PPARg homodimer (NR concentration 180 nM)
Summary of the method: as §1

[16] = system: PXR:RXRa (NR concentration 270 nM, RXRa partner concentration 90 nM)
Summary of the method: as §1

[17] = system: PXR homodimer (NR concentration 270 nM)
Summary of the method: as §1

[18] = system: RARa:RXR (NR concentration 270 nM, RXRa partner concentration 90 nM)
Summary of the method: as §1

[19] = system: RARa homodimer (NR concentration 270 nM)
Summary of the method: as §1

[20] = system: RARb:RXRa (NR concentration 270 nM, RXRa partner concentration 90 nM)
Summary of the method: as §1

Sequence	PBM binding z-score [1]	PBM binding z-score [2]	PBM binding z-score [3]	PBM binding z-score [4]	PBM binding z-score [5]	PBM binding z-score [6]	PBM binding z-score [7]	PBM binding z-score [8]	PBM binding z-score [9]	PBM binding z-score [10]	PBM binding z-score [11]	PBM binding z-score [12]	PBM binding z-score [13]	PBM binding z-score [14]	PBM binding z-score [15]	PBM binding z-score [16]	PBM binding z-score [17]	PBM binding z-score [18]	PBM binding z-score [19]	PBM binding z-score [20]
TCTAGTTGGTCAAAGTTCACACACTCGAAATGCG	3.96	4.54	4.63	3.66	1.36	5.5	9.83	9.2	8.79	9.75	2.57	4.89	1.12	1.12	3.54	5.09	4.01	5.1	2.77	3.83
CCGAGTCGGTTATGGGGCATTCAGGCAACGGTGA	-0.323	-0.235	-0.49	-0.14	-0.656	0.438	0.463	1.66	-0.306	0.771	0.293	0.608	-1.56	-1.49	0.196	-0.541	-0.48	-0.567	-0.241	0.404
ATCGAAAGGTCGTGATGTGAGTATACAGAAAGGC	4.54	3.48	0.378	3.08	0.626	4.67	3.21	3.2	1.34	2.34	-0.177	1.63	1.58	1.08	1.07	2.71	0.368	3.38	0.598	3.68
CCGACTGGGGCAGAAACGTTACCATACCATCCGG	-0.564	-0.949	-0.452	-0.779	-0.864	-1	0.724	-0.373	-0.314	-0.369	1.22	0.558	-0.521	-0.904	-0.18	-0.851	-0.758	-0.735	0.0145	-0.053
CACACAGGGTCAGCTAGGCCAGAGTAGGGACGGC	4.77	2.64	-0.0558	2.18	0.152	4.32	3.21	2.62	0.502	1.62	0.553	2.09	0.463	0.562	2.14	2.06	0.13	3.32	0.53	4.09
TCACCAAGGTGAAGGTCGTTGATCCCTCTGTAGA	2.28	2.24	-0.136	1.8	-0.731	2.71	2.23	3.66	2.84	3.37	2.46	2.65	0.477	0.105	-0.15	1.61	0.00737	1.94	-1.46	2.27
TCAGACAGCTGAAGGTAACTCAGGTACGCAGTCG	-0.16	1.22	-0.677	0.336	-0.931	0.454	0.398	1.49	2.91	2.14	1.6	-0.656	-0.951	-0.614	-1.05	0.139	-0.874	0.392	-0.741	-0.0591
ATCTCTAGGTAAGACTCACTTCAGTGAAGAACGC	0.0875	0.0793	-0.134	0.11	0.863	0.00782	0.276	0.0551	0.479	0.192	1.59	1.19	0.772	1.01	0.77	-0.228	0.171	-0.265	0.334	-0.0456
ACTAGCAGACCAAGTTTGGGTCACTCAAACAAAG	-0.0358	-0.0494	-0.696	0.808	-0.744	1.32	-0.0128	0.182	-0.186	0.531	-0.311	0.415	-0.191	-0.505	-0.222	0.6	-0.393	1.12	-0.119	0.992
CCTACTGGGCCATCAGCTCATTGATATCAACGTT	-0.649	-0.431	-0.409	-0.655	-0.446	-0.141	0.457	0.344	-0.273	0.098	3.97	3.36	-0.394	-0.205	-0.413	-0.673	-0.788	-0.689	-0.576	-0.0601
ATCTTTAGGTAAAAGTTCAGTGAATCCCGAGGAT	0.829	1.33	1.14	0.973	1.01	4.03	6.36	7.35	6.09	7.91	0.803	3.1	1.38	1.31	1.01	2.07	1.47	1.56	0.328	2.51
GCAGACAGGTGAAACGCATGTAACTCAGGGTGGC	-0.379	-0.173	-0.544	-0.265	-1.29	0.825	0.841	-0.0772	-0.653	-0.344	0.516	0.404	-1.74	-0.927	-0.716	-0.307	-0.659	-0.0582	-0.606	0.532
GCTAGCAGGCCATTTGGGTCGCTCAATGACGGGC	-0.655	-0.842	-0.846	-1.04	-1.24	-0.407	-0.08	-0.417	-0.944	-0.61	0.479	0.26	-1.18	-1.25	-1.01	-0.81	-0.85	-0.542	-1.69	-0.0207
ACTTACGGGTCAACGAGGCTATAGCACGCGTATA	7.11	4.24	0.0789	3.85	0.747	5.82	5.21	4.87	1.81	3.64	3.07	3.98	0.121	1.38	1.92	3.59	0.421	4.16	0.515	4.01
ACTCGGAGGACAAAGGTCAGCGCTACGCCAGTGA	4.44	4.2	1.62	3.51	0.168	5.24	8.05	7.77	7.19	8.33	0.977	3.82	0.281	-0.509	4.7	3.99	0.485	5.21	1.94	4.73
